Results filed as inconclusive are left out. For some of these results: Potency and affinity values are given separately. Active and inactive are the calls of the source.
Legend:
[1] = Ebola virus entry assay, reporter ratio channel; AC50: Channel type: primary unless noted; outcome: Channel type: primary unless noted
[2] = Ebola virus entry assay, blue channel (ratio component)
[3] = qHTS assay for measurement of the activity of small molecule inhibitors on Zika virus induced Caspase-3 activity in human iPSC derived neural progenitor cells (hNPCs) (AID 1224857); note: nearly all actives have a fitted effect of over 65% in size
Procedure, shortened: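 hNPCs seeded 350 cells/well, cultured 16–20 h; compounds added 1 h before ZIKV (2 FFU/cell), 37 C 6 h. Caspase-Glo 3/7 luminescence after 30 min RT; % inhibition from induction scaled to uninfected (0%) and infected (100%) wells.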

[4] = qHTS assay for measurement of the activity of small molecule inhibitors on Zika virus induced Caspase-3 activity in human astrocytoma cells (AID 1224859)
Procedure, shortened: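 Luminescence read-out (Caspase-Glo 3/7, 30 min RT) of caspase activity in SNB-19 cells infected 6 h with ZIKV, 2 FFU/cell, after 1 h compound pretreatment; % inhibition from induction normalised to uninfected (0%) and infected (100%) wells.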

[5] = qHTS assay to identify small molecule inhibitors of chordoma cells - UCH-1 (AID 1259355); note: nearly all actives have a fitted effect of over 55% in size
Procedure, shortened: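 Cells (800/well) were seeded and left overnight at 37 C, 5% CO2, then treated with drugs at 15 concentrations plus a combination mix of auranofin, camptothecin, doxorubicin, rubitecan and topotecan. Viability after 48hr was read by CellTiter-Glo luminescence.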

[6] = qHTS assay to identify small molecule inhibitors of chordoma cells - UCH-2 (AID 1259356); note: series mostly up to about 46 µM
[7] = Ebola virus entry reporter assay, green channel fluorescence
[8] = Ebola virus entry cell assay, ratio channel
[9] = Immunotoxin (HA22) sensitization/mitigation study. Vehicle arm (PBS) (AID 1159510; call rule not given here; note: potency is the fitted concentration of half-maximal effect)
[10] = Immunotoxin (SS1P) sensitization/mitigation study. Vehicle arm (DMEM) (AID 1159513; call rule not given here; note: potency is the fitted concentration of half-maximal effect)

O=c1oc2ccccc2c(O)c1C(CC(O)c1ccc(-c2ccc(Br)cc2)cc1)c1ccccc1 (centres undefined)
inactive: outcome [1] | outcome [2] | Potency [3] | outcome [4] | Potency [5] | Potency [6]

O=[N+]([O-])c1cc([As](=O)(O)O)ccc1O
inactive: outcome [1] | outcome [2] | Potency [3] | outcome [4] | Potency [5] | Potency [6]

CC1NCCOC1c1ccccc1 (centres undefined)
inactive: outcome [1] | outcome [2] | Potency [3] | outcome [4] | Potency [5] | Potency [6]

NP(N)(=O)NC(=O)c1ccc(F)cc1
inactive: outcome [1] | outcome [2] | Potency [3] | outcome [4] | Potency [5] | Potency [6]

CC(=O)[C@H]1CC[C@H]2[C@@H]3CC[C@H]4C[C@](C)(O)CC[C@]4(C)[C@H]3CC[C@]12C
inactive: outcome [1] | outcome [2] | Potency [3] | outcome [4] | Potency [5] | Potency [6]

FC(F)(F)c1cccc(C2=CCN(CCc3ccc4ccccc4c3)CC2)c1
inactive: outcome [1] | outcome [2] | Potency [3] | outcome [4] | Potency [5] | Potency [6]

NCC(O)c1ccc(O)cc1 (centres undefined)
inactive: outcome [1] | outcome [2] | Potency [3] | outcome [4] | Potency [5] | Potency [6]

Cc1ccsc1C(=CCCN1CCC[C@@H](C(=O)O)C1)c1sccc1C
inactive: outcome [7] | outcome [8]
active: AC50 [1] 20 µM

CN1C(=S)CN=C(c2ccccc2)c2cc(Cl)ccc21
inactive: outcome [1] | outcome [2] | Potency [3] | outcome [4] | Potency [5] | Potency [6]

O=C(O)c1ccc2[nH]cc(CCCCN3CC=C(c4ccccc4)CC3)c2c1
inactive: outcome [1] | outcome [2] | Potency [3] | outcome [4] | Potency [5] | Potency [6]

CC(=O)[C@H]1CC[C@H]2[C@@H]3CC[C@H]4C[C@H](O)CC[C@]4(C)[C@H]3C(=O)C[C@]12C
inactive: outcome [1] | outcome [2] | Potency [3] | outcome [4] | Potency [5] | Potency [6]

COc1ccc(Cc2nccc3cc(OC)c(OC)cc23)cc1OC
inactive: outcome [1] | outcome [2] | Potency [3] | outcome [4] | Potency [5] | Potency [6]

CC[N+]1(C)CCCC(OC(=O)C(O)(c2ccccc2)c2ccccc2)C1 (centres undefined)
inactive: outcome [1] | outcome [2] | outcome [4] | Potency [5] | Potency [6]

CCC1(C2=NCCN2)Cc2ccccc2O1 (centres undefined)
inactive: outcome [1] | outcome [2] | Potency [3] | outcome [4] | Potency [5] | Potency [6]

N[C@@H](Cc1ccc(Oc2cc(I)c(O)c(I)c2)c(I)c1)C(=O)O
inactive: outcome [1] | outcome [2] | outcome [4] | Potency [5] | Potency [6]

Cc1ncc(CNC(=O)N(CCCl)N=O)c(N)n1
inactive: outcome [1] | outcome [2] | Potency [3] | outcome [4] | Potency [5] | Potency [6]

CCN(CC)C(=O)N[C@@H]1C=C2c3cccc4[nH]cc(c34)C[C@@H]2N(C)C1
inactive: outcome [2] | Potency [3] | outcome [4] | Potency [5] | Potency [6]
active: AC50 [1] 31.6 µM

NN=C(N)N
inactive: outcome [1] | outcome [2] | outcome [4] | Potency [5] | Potency [6]

OCCOc1ccccc1
inactive: outcome [1] | outcome [2] | Potency [3] | outcome [4] | Potency [5] | Potency [6]

N#CC(C#N)=Cc1ccc(O)c(O)c1
inactive: outcome [1] | outcome [2] | Potency [3] | outcome [4] | Potency [5] | Potency [6]

CCCC1CCCCN1 (centres undefined)
inactive: outcome [1] | outcome [2] | outcome [4] | Potency [5] | Potency [6]

CCOP(=S)(OCC)Oc1cc(C)nc(C(C)C)n1
inactive: outcome [1] | outcome [2] | Potency [3] | outcome [4] | Potency [5] | Potency [6]

CC[N+](CC)(CC)CC
inactive: outcome [1] | outcome [2] | outcome [4] | Potency [5] | Potency [6]

CC(C)(N)Cc1ccc(Cl)cc1
inactive: outcome [1] | outcome [2] | outcome [4] | Potency [5] | Potency [6]

CNC(=O)c1cc(Oc2ccc(NC(=O)Nc3ccc(Cl)c(C(F)(F)F)c3)cc2)ccn1
active: Potency [9] 14.8 µM | Potency [10] 20.9 µM

Cc1nc(Nc2ncc(C(=O)Nc3c(C)cccc3Cl)s2)cc(N2CCN(CCO)CC2)n1
active: Potency [9] 5.9 µM | Potency [10] 20.9 µM

CCN(CC)CCN1C(=O)CN=C(c2ccccc2F)c2cc(Cl)ccc21
inactive: Potency [3] | outcome [4] | Potency [5] | Potency [6]

CCOC(=O)C1(c2ccccc2)CCN(CCC(C#N)(c2ccccc2)c2ccccc2)CC1
inactive: outcome [4] | Potency [5] | Potency [6]

COc1cc2nc(N3CCN(C(=O)C4COc5ccccc5O4)CC3)nc(N)c2cc1OC (centres undefined)
inactive: outcome [8]
active: AC50 [1] 15.8 µM

CCc1nn(CCCN2CCN(c3cccc(Cl)c3)CC2)c(=O)n1CCOc1ccccc1
active: AC50 [1] 31.6 µM | AC50 [8] 22.4 µM

CN1CCC[C@@H]1CCO[C@](C)(c1ccccc1)c1ccc(Cl)cc1
active: AC50 [1] 1.41 µM | AC50 [8] 3.16 µM

CC(=O)[C@]1(O)Cc2c(O)c3c(c(O)c2[C@@H](O[C@H]2C[C@H](N)[C@H](O)[C@H](C)O2)C1)C(=O)c1ccccc1C3=O
inactive: outcome [8]
active: AC50 [1] 12.6 µM
